ATXN viability: Viability Counterscreen for Primary qHTS for Inhibitors of ATXN expression | S2 cells (HEK-293 line with an ATXN2-luciferase reporter) viability, CellTiter-Fluor protease fluorescence, 24 h | Potency, µM (titrated, usually from 56.7 µM), hits mostly cytotoxic | actives 0.49% (n = 400,000); further: potency means the concentration at half of the fitted maximal effect; nearly all actives have a fitted effect of over 40% in size
HepG2 viability: qHTS for Inhibitors of TGF-b: Cytotox Counterscreen; AID 588856, 2011; Potency, µM (series often up to 46.1 µM), for the others: at the highest dose activity change, negative = cytotoxicity, most hits filed as cytotoxic; HepG2 CAGA-GFP viability, ATP luminescence, 18 h; actives 0.76% (n = 410,000); further: potency means the concentration at half of the fitted maximal effect
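CellTiter-Glo luminescence gave cytotoxicity after 18 hours at 37 degrees C. The cells were HepG2 CAGA-GFP in 1% FBS DMEM, stimulated with 500 pg/mL TGF-beta after compound addition. %Activity was normalised to no-cell wells (complete cell-killing) and DMSO (no toxicity), and curves were fitted and classified.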
DRD3 antagonist: qHTS of D3 Dopamine Receptor Antagonist: qHTS; D3R cells, DiscoveRx beta-arrestin luminescence, antagonist mode; stronger effect = lower value; max response, negative = inhibition, %; actives 2.5% (n = 360,000); AID 652054, 2013; in the data active means max response below about -50%; inconclusive means no clear call, values can overlap the other calls; further: on the % scale 0 is the no-effect control and ±100 the full control effect
Target sequence (P35462 whole entry, looked up): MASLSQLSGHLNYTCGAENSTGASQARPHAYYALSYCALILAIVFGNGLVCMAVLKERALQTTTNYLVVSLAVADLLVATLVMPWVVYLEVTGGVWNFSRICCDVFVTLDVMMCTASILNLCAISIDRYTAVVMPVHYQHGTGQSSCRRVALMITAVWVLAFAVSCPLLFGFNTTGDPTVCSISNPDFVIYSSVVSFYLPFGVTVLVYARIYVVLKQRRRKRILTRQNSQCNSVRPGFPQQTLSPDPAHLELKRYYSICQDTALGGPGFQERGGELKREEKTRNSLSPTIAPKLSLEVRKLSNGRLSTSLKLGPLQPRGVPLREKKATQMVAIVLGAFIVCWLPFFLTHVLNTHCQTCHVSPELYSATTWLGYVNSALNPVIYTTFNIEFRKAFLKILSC
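Cells expressing the human receptor were seeded at 1500 cells/well, incubated overnight at 37 degrees C in 5% CO2, then exposed to library compounds with dopamine controls for 90 minutes at 37 degrees C before luminescent detection.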
ATXN2 expr inh: Primary qHTS for Inhibitors of ATXN expression; HEK-293 ATXN2-luciferase reporter, luminescence, 24 h; Potency, µM (series often up to 57 µM), for inactives: at the top dose activity change, negative = inhibition, usual class: inhibitors; actives 0.72% (n = 360,000); AID 1745845, 2022; further: potency means the concentration at half of the fitted maximal effect; on the % scale 0 is the no-effect control and ±100 the full control effect; nearly all actives have a fitted effect of over 55% in size
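qHTS (up to 57 uM final) was run with 24 h compound exposure of reporter cells at 37 °C. Each well was multiplexed: SteadyGlo luminescence measured ATXN2-luciferase expression after a fluorogenic Gly-Phe-AFC viability readout (25 uM final).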
DRD3 agonist: qHTS of D3 Dopamine Receptor Agonist: qHTS; D3R DiscoveRx beta-arrestin cells, luminescence, 90 min; max activation, %; actives 0.58% (n = 410,000); in the data active means max activation above about 30%; further: 0% is about no effect
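Cells at 1500/well, incubated overnight, then treated with pinned compounds (dopamine as control) for 90 min at 37 degrees C. DiscoveRx reagent added for 30 - 60 minutes at room temperature; luminescence read.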
TGFb inhibitor: qHTS for Inhibitors of TGF-b; Potency, µM (top dose mostly 46.1 µM), for inactives: at the highest dose activity, negative = inhibition, hits mostly inhibitors; actives 1.2% (n = 410,000); HepG2 CAGA-GFP TGF-b/SMAD3 reporter, GFP fluorescence, 18 h; TGF-beta stimulated, 500 pg/mL final; AID 588855, 2011; further: potency means the concentration at half of the fitted maximal effect; on the % scale 0 is the no-effect control and ±100 the full control effect; nearly all actives have a fitted effect of over 65% in size
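First, reporter cells (HEPG2 CAGA-GFP) rested 2 h at 37 degrees C. Next, compounds were pinned in and TGF-beta added to 500 pg/mL final. After 18 h, GFP was imaged per cell and summed per well.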
Numbers without * were called inactive; i = inactive; ? = inconclusive; . = no result given. Most compounds without a hit are left out; they make up all but 4.8% or so of the library. Unless noted, the call rests on the fitted dose curve; in most records, active means well fitted curve in the direction sought with a large enough effect; inconclusive means small, poorly fitted or top-dose-only effect, or another doubt; inactive means no such curve, though single readings can be large; an effect the other way counts as inactive or inconclusive.

SMILES | ATXN viability | HepG2 viability | DRD3 antagonist | ATXN2 expr inh | DRD3 agonist | TGFb inhibitor
CC(C)(C)n1ncc2c(=O)n(Cc3cc(F)c(F)cc3Cl)cnc21 | . | 6% | . | . | . | 9%
CCOC(=O)c1ccc(CN(Cc2ccccc2C)S(=O)(=O)c2ccc(F)c(C)c2)cc1 | . | -13% | . | . | 0 | -24%
O=C(Nc1nnc(SCc2ccccc2Cl)s1)C1COc2ccccc2O1 (stereo unspecified) | i | -23% | -59* | -8% | -1 | -2%
COc1ccc(CNS(=O)(=O)c2cccc(S(=O)(=O)N3CCOCC3)c2)cc1 | i | -2% | -93* | -11% | 11 | -26%
Cc1cc(C)nc(SCCC(=O)N2CCOCC2)n1 | i | -1% | 2 | -6% | 1 | -7%
C=CC[C@H](CC(=O)NCCO)C(=O)NC[C@H](OC(=O)[C@@H](CC=C)Cc1ccc(F)cc1)c1ccccc1 | i | -20% | 27 | 10% | -18 | -1%
COc1ccc(-c2cc(=O)oc3cc(OCc4nn[nH]n4)ccc23)cc1 | i | -1% | -53* | -6% | -5 | 27%
COc1ccc(OC)c2cc3ccccc3cc12 | . | -7% | -24 | 18µM* | 6 | -6%
CCOC(=O)c1c(C)oc2nc(C)nc(NCc3cccc(Cl)c3)c12 | i | 2% | . | 1% | 1 | 16%
COc1cc(/C=N/n2c(-c3ccc4c(c3)NC(=O)CO4)csc2=Nc2cccc(C)c2)ccc1O | ? | -9% | -5 | ? | -4 | ?
O=C(NCC1CCCO1)c1cc(S(=O)(=O)N2CCCCC2)ccc1Cl (stereo unspecified) | i | -20% | -16 | . | -7 | -5%
CCc1ccc(S(=O)(=O)/N=C2/C=C(Sc3ncn[nH]3)C(=O)c3ccccc32)cc1 | ? | 2µM* | -80* | 16µM* | -7 | 1.4µM*
Cc1cccc2c1cnn2C(=O)CCC(=O)N1CCC(C)CC1 | i | -6% | -57* | -6% | 1 | 0%
Cc1ccc(S(=O)(=O)N2CCc3cc(C(=O)Nc4c(F)cccc4F)ccc32)cc1 | ? | -3% | . | -1% | 5 | -3%
O=C(CSc1ncn[nH]1)Nc1c(F)cc(F)cc1Br | i | -3% | -14 | -4% | -1 | -3%
Cc1ccccc1OC1(C)CCN(Cc2ccc(-c3ccccn3)cc2)C1 (stereo unspecified) | ? | -51% | -75* | -12% | -9 | -30%
CC1CCC(NC(=O)C2(C)Cc3ccccc3C(=O)N2Cc2ccccc2Cl)CC1 (stereo unspecified) | . | 0% | . | . | 1 | .
CCOc1ccc(NC(=O)CCn2c(=O)c3cccn3c3cccnc32)cc1 | . | 5% | . | . | 1 | -16%
COc1cccc(CN2CCN(Cc3cc4ccccc4[nH]3)CC2CCO)c1 (stereo unspecified) | i | 17% | -7 | . | -10 | 22µM*
Cc1cc2c(c(C)c1CCO)C(=O)[C@H](C)C2 | i | -13% | -50* | 10% | 0 | 1%
Cc1cc(C)c(NC(=O)Cn2c(=O)n(CCC(=O)NCc3ccccc3Cl)c(=O)c3sccc32)c(C)c1 | i | -3% | . | 2% | 4 | 0%
O=C(OCCN1CCN(c2ncc(C(F)(F)F)cc2Cl)CC1)c1ccc(Cl)cc1 | i | -22% | -83* | -6% | -11 | 7%
CCOc1cccc(/C=N/N2C(C)CCCC2C)c1O (stereo unspecified) | i | 0% | 25 | 17% | 4 | -5%
